# Laboratory results from ChEMBL document CHEMBL4513216, “Probing the Open Global Health Chemical Diversity Library for Multistage-Active Starting Points for Next-Generation Antimalarials” (ACS Infect Dis, 2020).
# Among all 68,000 compounds or so, about 2,700 (4%) showed an effect of 50% or more. Shown is part of a subset that was picked to be rich in strong results.
# Test system: Plasmodium berghei
# Assay: Screen against P. berghei liver stage (PbLuc), transformed with Luciferase, at 2uM
# Assay type: functional, HepG2
# Conditions: tested at 2 uM
row,SMILES,INHIBITION [%]
1,COCC1c2nnn(CC3CC3)c2CCN1C(=O)c1cnccn1 (stereo not drawn),1.92
2,COc1cc(N2CCC3(CC2)CCN(c2cccnc2)C3=O)ncn1,2.72
3,c1ccc(-c2ncc(CN3CCCCC3CCn3cccn3)cn2)nc1 (stereo not drawn),11.38
4,COC(=O)c1ccc2ccn(CC3CCCCO3)c(=O)c2c1 (stereo not drawn),-32.35
5,COc1cc(NC(=O)c2ccc(C)cc2C)c(C(=O)N(C)C)cc1OC,26.48
6,CCCS(=O)(=O)c1ncc(CN2CCC(CO)CC2)n1CC1CCCO1 (stereo not drawn),27.44
7,C=Cc1ccc(C(=O)N2CCCC(Nc3ccc(OC)cc3)C2)cc1 (stereo not drawn),19.42
8,CCc1nc2c(NCC3COc4cc(OC)ccc4C3)ncnc2o1 (stereo not drawn),23.17
9,CCCN(CCO)C(=O)C1CCC(=O)N(CCc2ccc(Cl)cc2)C1 (stereo not drawn),-16.93
10,COCc1ncc(-c2nccn2CCn2cnnc2)cn1,-0.15
11,CC(C1CC1)N(C)C(=O)CCn1cccn1 (stereo not drawn),31.51
12,CCN(C)C(=O)c1cc(-c2cn(C(C)C)cn2)n2ccccc12,73.98
13,CC(CN1CCCC1=O)NC(=O)c1ccc(C(F)(F)F)[nH]c1=O (stereo not drawn),-85.12
14,CCC(C)(C)NC(=O)COC(=O)c1cc(C)ccc1NC(=O)N(C)C,60.64
15,Cn1cc(S(=O)(=O)NCc2ccsc2)cn1,-18.65
16,CS(=O)(=O)N1C[C@H](C(=O)Nc2cccnc2)[C@@H]2CCO[C@@H]2C1,51.27
17,c1cc(CN2CCC(Cc3noc(C4CC4)n3)CC2)c2c(c1)OCO2,71.06
18,CCC(C(=O)NC(C)(C)C)n1ccc2ncccc2c1=O (stereo not drawn),8.09
19,CSCCCn1ccnc1-c1cccc(C#N)c1,55.93
20,CC(=O)NCCNC(=O)CN1CCOC(Cn2cccn2)C1 (stereo not drawn),-21.68
21,CN1CCN(C2COC3(CCN(c4ccc(C#N)cc4)CC3)C2)CC1 (stereo not drawn),54.5
22,CCn1cnnc1CNC(=O)N1CCOC(c2ccccc2Cl)C1 (stereo not drawn),42.19
23,CN(Cc1ccn[nH]1)Cc1c[nH]nc1-c1ccc(F)cc1,-35.45

row,SMILES,INHIBITION [%]
1,Cc1cnn(CC2CN(Cc3nnc(C(C)C)o3)CCO2)c1 (stereo not drawn),-11.91
2,Cc1ccc(C2CN(C(=O)NCc3nnc4ccccn34)CCO2)o1 (stereo not drawn),26.03
3,CCn1cncc1Cn1cccc(C(F)(F)F)c1=O,10.1
4,CN1CCN(C2COC3(CCN(Cc4ccc(F)cc4)CC3)C2)CC1 (stereo not drawn),-0.38
5,CNC(=O)Cc1ccccc1NC(=O)C1CCN(C2CCCCC2)C1 (stereo not drawn),-0.39
6,CN1CCC2(CC1)CN(C(=O)c1cccc3cccnc13)CCN2C,9.11
7,Nc1ncc(C(=O)N2CCC(O)(CO)CC2)c(-c2ccccc2)n1,32.04
8,O=C(CN1CCC(c2cccc(F)c2)C1)NCC(F)(F)F (stereo not drawn),20.28
9,O=C1NCCN1C1CCN(Cc2nc(-c3ccc(F)cc3)no2)CC1,21.39
10,CN(Cc1noc(C2CC2)n1)C1CCN(CCc2cccs2)C1 (stereo not drawn),30.88
11,O=C(NC1CC1)C1CN(c2nc3ccccc3s2)CCN1 (stereo not drawn),-17.07
12,Cn1ccc(C(=O)N2CCC3(CCN3c3ncccn3)C2)n1 (stereo not drawn),53.38
13,COc1ccc(Br)c(C(=O)NCC2CC2)c1,9.21
14,CCS(=O)(=O)CCN(CC1CCCO1)C1CCCC1 (stereo not drawn),-19.27
15,Cc1ccc(C(=O)N2C[C@H]3CN(Cc4csc(C)n4)C[C@H]3C2)cn1,5.38
16,Cc1ccc(N2CCO[C@H]3CN(Cc4ccccn4)C[C@H]32)nn1,4.99
17,CC(C)CN1CCN(C(=O)Nc2cc(C(F)(F)F)c[nH]c2=O)CC1,54.85
18,CC1CCN(Cc2cnc(S(=O)(=O)CC3CC3)n2CC2CCCO2)CC1 (stereo not drawn),-14.32
19,CCCc1nn(C2CCCN(C(C)C)C2=O)c(=O)o1 (stereo not drawn),58.69
20,CNC(=O)[C@@H]1C[C@H](N)CN1S(=O)(=O)c1cc(Cl)c(Cl)s1,18.19
21,CCc1nnc(SCc2nonc2C)n1C1CC1,-11.87
22,Cc1ccc(-c2noc(CN3CCC(N4CCNC4=O)CC3)n2)cc1,9.17
23,CC1CN(Cc2cccnc2)CCN1c1ccc2nncn2n1 (stereo not drawn),-68.26

row,SMILES,INHIBITION [%]
1,NCC1(c2cccc(C(F)(F)F)c2)CCC1,39.97
2,COc1ccc(C)cc1CN1CCn2cccc2C1C (stereo not drawn),23.27
3,CC(C)NC(=O)NC(C)c1nc(-c2ccccc2)cs1 (stereo not drawn),-22.08
4,CN(Cc1noc(C2CC2)n1)C1CCN(CCc2cnn(C)c2)C1 (stereo not drawn),64.87
5,CCN(CC)c1ncc2c(c1C(=O)O)CCN(C1CCOC1)C2 (stereo not drawn),24.51
6,Cn1ncnc1CNc1ccc2c(c1)N(C(=O)OC(C)(C)C)CCC2,33.49
7,Cc1cccn2c(CNC(C)CCc3ccc(O)cc3)cnc12 (stereo not drawn),-19.78
8,CCn1ccnc1CN1CCN(CCOc2ccc(C#N)cc2)CC1,-12.75
9,CC1CCN(C(=O)[C@H]2C[C@@H]3CCN(CC4CCOCC4)C[C@@H]3O2)CC1,-21.33
10,O=C(NCc1ccncc1)C1CN(c2nc3ccccc3s2)CCN1 (stereo not drawn),11.67
11,Cc1ncsc1C(=O)NC1CCN(CCC(N)=O)CC1,-7.02
12,Cc1cn2c(n1)CCC(NC(=O)COCCOc1ccccc1)C2 (stereo not drawn),1.49
13,O=C(NCCCO)c1cc(-c2ccc3c(c2)CCO3)n[nH]1,-56.16
14,CCCC(=O)N1CCC2(CC1)OCCO2,38.51
15,CCN1CCN(C2CCN(Cc3cc(C)on3)CC2)C1=O,-14.11
16,CC(C)c1nc(C2CCCN2C(=O)CCn2cncn2)no1 (stereo not drawn),-15.92
17,Cn1nc(C(C)(C)C)cc1NC(=O)Cn1ccnc1,-24.02
18,CS(=O)(=O)NCC1CCCN(C(=O)Nc2ccccc2Cl)C1 (stereo not drawn),-7.21
19,COCCN1CCOCC12CCN(C(=O)c1ccoc1)CC2,52.62
20,O=C1NCCN1C1CCN(CC(O)c2ccccc2F)CC1 (stereo not drawn),-54.48
21,CCOCC1CN(Cc2cnn(C)c2)Cc2ncn(C)c21 (stereo not drawn),-20.41
22,Cc1cccc(-c2nc(CN3CCc4c(ncn4C)C3)no2)c1,14.82
